# In PubChem BioAssay (Tox21):
# Results filed as inconclusive are left out. Where a call stands in place of a potency, no number is given. Activity calls are given as the source filed them. The call rests on the fitted dose curve; in most records, active means well fitted cell-killing curve with a large enough effect in the repeat runs (not every such curve was filed as active); inconclusive means weak or mixed curves, or effect the other way; inactive means no such curve, though single readings can be large or run the other way.
# Assay: qHTS assay to identify small molecule antagonists of the estrogen related receptor signaling pathway with the pleiotropic PPARgamma coactivator (PGC) from Tox21 10K library - cell viability counter screen (AID 1224840); further: nearly all actives have a fitted effect of over 40% in size
# Settings: PGC/ERR reporter cells viability, CellTiter-Fluor, 17.5 h; series mostly up to 92.4 µM
# Excerpt: National Center for Advancing Translational Sciences [NCATS]
# NIH Chemical Genomics Center [NCGC]
# U.S. Environmental Protection Agency [EPA]
# National Institutes of Environmental Health Sciences [NIEHS]
# National Toxicology Program [NTP]
# U.S. Food and Drug Administration [FDA]
# Estrogen related receptors (ERRs), the first orphan nuclear receptors discovered, play an important role in the control of cellular energy metabolism. ERRs are required for high-energy production in response to the environmental challenges. The pleiotropic PPARgamma coactivator (PGC) is a major partner of ERR and a key regulator in energy homeostasis. Together they have been implicated in the etiology of metabolic disorders such as Type 2 diabetes and metabolic syndrome. ERR-alpha was also identified as an adverse marker for breast cancer progression; ERR-alpha-positive tumors have a poor prognosis. To screen and to identify environmental compounds that perturb the ERR and PGC/ERR signaling pathways could provide valuable information for potential therapeutic or preventive measures in the treatment of metabolic disease. To differentiate true PGC/ERR antagonists or agonist from cytotoxic substances, the assay is multiplexed with cell viability assay.
# Tox21 Assay Protocol Summary:
# The PGC/ERR cells were dispensed at 2,000 cells/5 ul/well in 1536-well white plates using a Multidrop dispenser. After the assay plates were incubated at a 37 C/5% CO2 incubator for 6 hours, 23 nL of compounds dissolved in DMSO, positive and negative controls or DMSO only was transferred to the assay plate by a pin tool. The plates were incubated at 37 C for 17.5 hours. 1 ul/well of CellTiter-Fluor reagent was added into the assay plates using a Flying Reagent Dispenser. After 30-minute incubation at 37 C/5% CO2, the fluorescence intensity in the plates was measured using a ViewLux plate reader.
row,Compound,Potency
1,CC(C(=O)O)c1ccc(-c2ccccc2)c(F)c1 (stereo not given),inactive
2,O=C(O)c1cccc(N(Cc2cccnc2)c2ccc(OC(F)F)c(OC(F)F)c2)c1,inactive
3,SC1CCCC1,inactive
4,CC(Cc1cccc(C(F)(F)F)c1)NCCOC(=O)c1ccccc1 (stereo not given),inactive
5,C=C(C)C(=O)OCCOc1ccccc1,inactive
6,Cc1ccccn1,inactive
7,CCCCCCCCCO,inactive
8,CC[C@@H]1C[C@H](N(Cc2cc(C(F)(F)F)cc(C(F)(F)F)c2)C(C)=O)c2cc(C(F)(F)F)ccc2N1C(=O)OC(C)C,inactive
9,CCCCCCCCC(CO)CCCCCC (stereo not given),inactive
10,CCOc1ccc2[nH]cc(C(=O)NCc3ccccc3)c(=O)c2n1,inactive
11,CC(CN)CCCN (stereo not given),inactive
12,CCCCCCCCCC(=O)OCC,inactive
13,O=c1[nH]cnc2ccccc12,inactive
14,Nc1nc(N)c2nc(CNc3ccc(C(=O)N[C@@H](CCC(=O)O)C(=O)O)cc3)cnc2n1,inactive
15,Cc1ccc(C(=O)C(C)CN2CCCCC2)cc1 (stereo not given),inactive
16,COCCOCCOCCOCCOC,inactive
17,Oc1ccc(O)c2c(O)cccc12,inactive
18,OCCC1CCCCN1 (stereo not given),inactive
19,C=C(C)C(=O)OCCN(C)C,inactive
20,CC(=O)N(CC(=O)N(C)C)c1ccccc1,inactive

row,Compound,Potency
1,O=C1c2cccc(O)c2C(=O)c2c(O)cc(CO)cc21,inactive
2,CCCCOc1ccc(CC(=O)NO)cc1,inactive
3,CC(C)(Oc1ccc(Cl)cc1)C(=O)OCCCOC(=O)C(C)(C)Oc1ccc(Cl)cc1,inactive
4,CCCCOC(O)CC (stereo not given),inactive
5,O=C1[C@H](CC[C@H](O)c2ccc(F)cc2)[C@@H](c2ccc(O)cc2)N1c1ccc(F)cc1,inactive
6,CCC(C)N(C)C(=O)c1cc2ccccc2c(-c2ccccc2Cl)n1 (stereo not given),inactive
7,O=C1Nc2cc(Cl)ccc2Oc2ccccc21,inactive
8,CCCC(=O)OCC,inactive
9,O=C(O)/C=C/c1cnc[nH]1,inactive
10,CCOc1nc2cccc(C(=O)O)c2n1Cc1ccc(-c2ccccc2-c2nn[nH]n2)cc1,inactive
11,C=CC(C)(CCC=C(C)C)OC(=O)c1ccccc1 (stereo not given),inactive
12,C=Cc1c(C)c2cc3[nH]c(cc4nc(cc5nc(cc1[nH]2)C(C)=C5CCC(=O)O)C(CCC(=O)O)=C4C)c(C)c3C=C,inactive
13,CC[C@H](C)[C@@H](C(=O)O)n1sc2ccccc2c1=O,inactive
14,O=C(Nc1ccccc1)OCC(CN1CCCCC1)OC(=O)Nc1ccccc1 (stereo not given),inactive
15,CC(C)c1ccccc1C(C)C,inactive
16,COC(Cc1ccccc1)OC,inactive
17,CNCC[C@@H](Oc1ccccc1C)c1ccccc1,inactive
18,CC[C@H](C)[C@H](N)C(=O)O,inactive
19,CCN(CC)C(C)=O,inactive
20,CC/C(=C\C(=N/O)C(N)=O)C(C)[N+](=O)[O-] (stereo not given),inactive
